Test results as given in PubChem BioAssay AID1347426 (Functional Genomics Laboratory (NCATS/FGL), 2020).
The whole screen tested about 31,000 sequences, of which about 1,400 (4.5%) were called active. The entries come from a sample that favours actives as a whole. A number with no mark means an inactive call.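 The calls were made as follows: active = median seed-adjusted z-score above 1 or below -1; inactive = the rest.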

Assay: Novel Modifiers of Survival Motor Neuron (SMN) Protein: Gene Identification via Genome-wide siRNA Screen;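 also: luminescence tracks full-length SMN protein made from the SMN2 reporter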
Conditions: HEK293T SMN2-luciferase reporter, siRNA knockdown, 72 h; actives lie on both sides
Summary of the method: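 siRNA screen, 10418 genes ×3 siRNAs; 1 pmol/well, lipid reverse transfection into HEK293T SMN2-luc reporter line. 72 h, 37 °C, 5% CO2; ONE-Glo readout. Data: neg-ctrl normalized, log10, MAD; hit = MAD >1.0 or < -1.0.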

Sequence | median seed-adjusted z-score
GCCGUUACCAUGGAACUUUTT against GSPT2 | 0.846
CAUCCAGCAUACAAAAGAATT against FCRL3 | -0.642
CAACAGCACCAGUUUGACATT against NAGLU | -0.526
GCUGUGAACUGACUCUGCATT against UROD | 1.11 (active)
AGAACUUCAUGGACAUAGATT against CNR1 | 0.0359
CCAUCGAUGUCUCUGCUAUTT against ABCA1 | -1.27 (active)
GCCCAGGAAAGAUAAGGCATT against PTH1R | -0.521
GGACAGAUCUUACCCAUCUTT against TRIM59 | 0.941
ACACUCUUGUGGUCAAGAATT against HNRNPC | -2.15 (active)
GGAACUUACUACAACUCCATT against TMPRSS6 | 1.29 (active)
CCCAAUAACUCUGUCGAUATT against ATP11C | 0.102
GCAUCCCACUACUACAAAUTT against KSR2 | -0.371
CUUGGAUACAGAUACGUUUTT against TLK1 | -0.0133
CCAGACCACUUGCUAUGAATT against GATA6 | 0.546
GCGGGAGCAUUAUCUCAAATT against ZNF341 | 0.356
GCAUCAAGAUUUUCCGCUUTT against SLC26A2 | -1.25 (active)
GCCUCCUUCUUUGACCGGATT against NACC1 | 1.59 (active)
UGGUGCUGUUGGUAAAACATT against CDC42 | -0.0938
CCUCAACAGUGUCUACAUUTT against LYL1 | -0.118
GUUUCUCAGUACUUCCAGATT against APOA2 | -0.297
GCAUUCGAAUUAUAGAACATT against SLC16A14 | 0.464
UCAGCUGUAUCGACCAGAATT against MYL7 | -1.21 (active)

Sequence | median seed-adjusted z-score
CUUAACCUGUGGAAUCGAATT against NIPA2 | -0.103
GAAACAGUGCUGAAGCCUUTT against RYBP | 0.831
GUGAGACAGUUGACCGAGATT against SLC26A2 | -1.25 (active)
GGUUUUGCACAGCGAGGAATT against B3GALT4 | 0.233
GGACUGGGAUGAUACACCUTT against SBF2 | 0.569
GAAACCAUCGGGAAGAUUUTT against VWA2 | 0.584
GCACUGGAGAAGUAUGUGATT against ALOX12B | 0.0071
GCUUCACCAUCGAAUCCAATT against FLT4 | -0.861
CAGGUUAUCGUGUGAAGGATT against TNFRSF14 | 0
GCUGGAAAAGGUUAACGAATT against PKNOX1 | 0.68
GGAUGGUGGCGUCCAAGAUTT against PSMB10 | 0.00939
AGGCCUAUAUUGAAGGAGATT against DGKG | 0.227
GAGCUUCACUCAAAAAUCATT against ZNF160 | -0.454
GGCCGUAACCUCAACCGUUTT against SNX33 | -0.246
GGUCGAAGCUGUGCAAGGATT against TPPP | -0.16
GGAGGGCAUUGUCACUAAATT against MCM3 | 0.339
AGCAGAUGGUUUUCGAGAATT against COPZ2 | -1.23 (active)
CAUUGUCAAUAUAACGAUUTT against GPR98 | -0.509
GAAGCAGUGCCAAUGAACATT against TCEB2 | 1.28 (active)
CCUUGCAACAUGUUCGUGATT against KRIT1 | -0.447
GAACUUAGCUAAAUUGACUTT against BCHE | 0.117
GAUUAGAUCUAAACAAUCUTT against TTRAP | -0.33

Sequence | median seed-adjusted z-score
CAACCAACCUGCAUCUAGATT against TRIM33 | 0.316
AGGAGACUCUUUGCUACAATT against MRGPRX1 | -0.188
CGAUAAACUCAGACCAGAATT against IDE | -0.081
CAAGGAGCAAGGUUCGGAATT against KIRREL3 | -0.206
GCACUGCGACUGUACUCUATT against LRRC3B | 0
CUACGACGGUGAUAUUGGATT against HDAC2 | -1.27 (active)
GCUACACUCAACUACCUGATT against ADCY5 | -0.123
AGACUGAACUCCGAACAGATT against SSH3 | -0.0772
GCGUUAUCCUCGUACCUUUTT against STC2 | -0.00039
GCAUCUCUAUUGUAGCCCUTT against GHRHR | 0
GGGAUGUAAUAACAGCAUUTT against GDE1 | -0.256
UACUGUCUCUAGUCUUUUUTT against SEC11B | 1.04 (active)
ACUGUGAAAUUGGACCAAUTT against RABIF | 0
CCUUCAUAGUCAACAGCAATT against MGC16703 | 0.55
AGGUCAAGCUUAGUGACAATT against ZDHHC8 | 0
GCUAGACCGACCCACCAUATT against FKBP6 | -1.12 (active)
ACAAAGCUGCUGUGCUAUATT against BET1 | 0.394
AUACAGAUCUAAUAGAGUUTT against NAT1 | -0.0665
GCAUGGUAUUGGAAUAACUTT against CHEK1 | -5.1 (active)
UGUGGAUCUGCUUACCAAATT against ZFAND2B | 0
CCAUCGGACUGACAGUGAATT against COPZ1 | -1.02 (active)
GGAAGAUUACAACCGAACATT against ARHGEF12 | 0.136

Sequence | median seed-adjusted z-score
GGAGACAAGCACAAGCUGATT against S100B | 0.862
GCAUACGAUUUUAAGCGGATT against PTEN | -0.408
GAGUGAUAUGAAACGGAAATT against NVL | 0.701
GGCCUUCGGCUAAAAGAGATT against KIF22 | 0.283
GUACCUCAAUUUAAUAUCUTT against UGCGL2 | -0.456
GUGGGAAAGUCUAUGGAAATT against KLF9 | 0.767
AAACUAACAUUCGAUUGAATT against TRIM48 | 0
GCCUGGUUUUGGAUACAAATT against LTA4H | -0.742
GCUUCAAUGAGACAACCCUTT against IP6K2 | -0.193
GGAUAGCACAUGAUACAGATT against GAN | -1.07 (active)
GCUCCGAAGUGUUUACAAUTT against DQX1 | -0.297
CUAUAAGUCUAGUAGCAAATT against WNK2 | 0.212
GGAGUCAAGUGAAGCAGAATT against L3MBTL2 | -0.312
CGUGGAAGGUGAGUAAUAATT against ZBTB40 | 0.187
GGCUUAACUUUAGUGUUGATT against PRDM2 | 1.12 (active)
GCAAGACCAUCAACAAGAUTT against CHRNE | 0.349
GGAAACUUCUCACCUAUGATT against MAGED1 | 0.524
GUCUAAUGCACUUAGCUAATT against HEL308 | 0.229
AGAUAACUGGAAAAUGUCUTT against SLC22A18AS | 0.0382
GCAAGACCUAUGAAACGAUTT against CADPS | 0.551
GCAUCACCUUCUUUCGGAUTT against UNC13A | -2.1 (active)
ACGGUUCGCUGAAAAAGAATT against PITX3 | 0

Sequence | median seed-adjusted z-score
CGGAAAAUCAGCAACAUCATT against EPS8L2 | -0.497
GCGCUUUGGAGAUCCGAGATT against KLC3 | -0.156
CCCAGUUCCUAGACUGUAUTT against MTMR8 | -0.416
GGAUGACCAGGGUCUAUAATT against FMO4 | -0.359
GCACAGGUCUAAUUCGUCUTT against GRIK1 | -0.31
CCAUCGUUCUGGGAAUUCUTT against CD6 | -0.33
GCUGUGGAUUGUCCAACAATT against NPY5R | 0.213
GCCUGAUACAAAAUCAACATT against TRPC5 | -1.14 (active)
GCUGAGGACUUUAAUAUCUTT against GPR175 | 0.245
CAAUCUAACUUUUCGGACATT against CLCA2 | 0.669
CGACCUACCGAGAAGAAAATT against GJB3 | -0.198
CCUUGAUAGUGGUCGGGAATT against OSBPL3 | 0.0159
CCUUUAGCACGGAUAGUUUTT against ACAT2 | 1.25 (active)
UGAUGAACUCGGAAAUGCATT against PPAPDC1A | 0.634
CAGGGUCUAUGGUACCGUUTT against UBE3C | 0.0341
UCCCGUUCCGUACGACUUATT against DHRS7C | -0.398
GGACUACAGUAUACAUUGUTT against PCDH24 | 0.345
CUUAGACUGUUUCCACUUATT against PARK2 | 0.146
AGCACGAAGGCAAACCCUATT against CRIP1 | -0.622
ACCACCAAAUGAAGAAUAATT against AKR7A3 | 0.455
